Reference: PubChem BioAssay
Active and inactive are the calls of the source.

Assays:
[1] = binders of probe aFSTL3 on microarray, primary screen, stem cell growth factor project, biochemical, small-molecule microarray, fluorescence 635/667 (AID 1064); settings: higher = more signal;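 further: measures binding of the biotinylated anti-FSTL3 antibody to printed compounds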
[2] = binders from COS7 lysate, DM2A8 probe, primary screen, torsin A project, cell lysate, small-molecule microarray, fluorescence 635/667 (AID 1065); settings: higher = more signal, COS7 lysate expressing mutant human TOR1A
[3] = binders of probe aFGF2 on microarray, primary screen, stem cell growth factor project, biochemical, small-molecule microarray, fluorescence 635/667 (AID 1067); settings: higher = more signal;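 further: measures binding of biotinylated aFGF2 protein to printed compounds on slides; z-score merges feature fluorescence and signal-to-noise across triplicate slides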
[4] = binders of probe aFGF10 on microarray, primary screen, stem cell growth factor project, biochemical, small-molecule microarray, fluorescence 635/667 (AID 1071); settings: higher = more signal;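 further: score merges 667 nm spot intensity and signal to noise from triplicate slides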
[5] = biological target: Neurogenic locus notch homolog protein 2 (Homo sapiens) (UniProt Q04721); assay: Notch2 binders on small-molecule microarrays, primary screen, biochemical, small-molecule microarray, 635 nm fluorescence, stem cell growth factors (AID 1073); settings: Notch2 binding, higher = more signal
Neurogenic locus notch homolog protein 2 (Homo sapiens), sequence (Q04721 whole entry, looked up, canonical isoform): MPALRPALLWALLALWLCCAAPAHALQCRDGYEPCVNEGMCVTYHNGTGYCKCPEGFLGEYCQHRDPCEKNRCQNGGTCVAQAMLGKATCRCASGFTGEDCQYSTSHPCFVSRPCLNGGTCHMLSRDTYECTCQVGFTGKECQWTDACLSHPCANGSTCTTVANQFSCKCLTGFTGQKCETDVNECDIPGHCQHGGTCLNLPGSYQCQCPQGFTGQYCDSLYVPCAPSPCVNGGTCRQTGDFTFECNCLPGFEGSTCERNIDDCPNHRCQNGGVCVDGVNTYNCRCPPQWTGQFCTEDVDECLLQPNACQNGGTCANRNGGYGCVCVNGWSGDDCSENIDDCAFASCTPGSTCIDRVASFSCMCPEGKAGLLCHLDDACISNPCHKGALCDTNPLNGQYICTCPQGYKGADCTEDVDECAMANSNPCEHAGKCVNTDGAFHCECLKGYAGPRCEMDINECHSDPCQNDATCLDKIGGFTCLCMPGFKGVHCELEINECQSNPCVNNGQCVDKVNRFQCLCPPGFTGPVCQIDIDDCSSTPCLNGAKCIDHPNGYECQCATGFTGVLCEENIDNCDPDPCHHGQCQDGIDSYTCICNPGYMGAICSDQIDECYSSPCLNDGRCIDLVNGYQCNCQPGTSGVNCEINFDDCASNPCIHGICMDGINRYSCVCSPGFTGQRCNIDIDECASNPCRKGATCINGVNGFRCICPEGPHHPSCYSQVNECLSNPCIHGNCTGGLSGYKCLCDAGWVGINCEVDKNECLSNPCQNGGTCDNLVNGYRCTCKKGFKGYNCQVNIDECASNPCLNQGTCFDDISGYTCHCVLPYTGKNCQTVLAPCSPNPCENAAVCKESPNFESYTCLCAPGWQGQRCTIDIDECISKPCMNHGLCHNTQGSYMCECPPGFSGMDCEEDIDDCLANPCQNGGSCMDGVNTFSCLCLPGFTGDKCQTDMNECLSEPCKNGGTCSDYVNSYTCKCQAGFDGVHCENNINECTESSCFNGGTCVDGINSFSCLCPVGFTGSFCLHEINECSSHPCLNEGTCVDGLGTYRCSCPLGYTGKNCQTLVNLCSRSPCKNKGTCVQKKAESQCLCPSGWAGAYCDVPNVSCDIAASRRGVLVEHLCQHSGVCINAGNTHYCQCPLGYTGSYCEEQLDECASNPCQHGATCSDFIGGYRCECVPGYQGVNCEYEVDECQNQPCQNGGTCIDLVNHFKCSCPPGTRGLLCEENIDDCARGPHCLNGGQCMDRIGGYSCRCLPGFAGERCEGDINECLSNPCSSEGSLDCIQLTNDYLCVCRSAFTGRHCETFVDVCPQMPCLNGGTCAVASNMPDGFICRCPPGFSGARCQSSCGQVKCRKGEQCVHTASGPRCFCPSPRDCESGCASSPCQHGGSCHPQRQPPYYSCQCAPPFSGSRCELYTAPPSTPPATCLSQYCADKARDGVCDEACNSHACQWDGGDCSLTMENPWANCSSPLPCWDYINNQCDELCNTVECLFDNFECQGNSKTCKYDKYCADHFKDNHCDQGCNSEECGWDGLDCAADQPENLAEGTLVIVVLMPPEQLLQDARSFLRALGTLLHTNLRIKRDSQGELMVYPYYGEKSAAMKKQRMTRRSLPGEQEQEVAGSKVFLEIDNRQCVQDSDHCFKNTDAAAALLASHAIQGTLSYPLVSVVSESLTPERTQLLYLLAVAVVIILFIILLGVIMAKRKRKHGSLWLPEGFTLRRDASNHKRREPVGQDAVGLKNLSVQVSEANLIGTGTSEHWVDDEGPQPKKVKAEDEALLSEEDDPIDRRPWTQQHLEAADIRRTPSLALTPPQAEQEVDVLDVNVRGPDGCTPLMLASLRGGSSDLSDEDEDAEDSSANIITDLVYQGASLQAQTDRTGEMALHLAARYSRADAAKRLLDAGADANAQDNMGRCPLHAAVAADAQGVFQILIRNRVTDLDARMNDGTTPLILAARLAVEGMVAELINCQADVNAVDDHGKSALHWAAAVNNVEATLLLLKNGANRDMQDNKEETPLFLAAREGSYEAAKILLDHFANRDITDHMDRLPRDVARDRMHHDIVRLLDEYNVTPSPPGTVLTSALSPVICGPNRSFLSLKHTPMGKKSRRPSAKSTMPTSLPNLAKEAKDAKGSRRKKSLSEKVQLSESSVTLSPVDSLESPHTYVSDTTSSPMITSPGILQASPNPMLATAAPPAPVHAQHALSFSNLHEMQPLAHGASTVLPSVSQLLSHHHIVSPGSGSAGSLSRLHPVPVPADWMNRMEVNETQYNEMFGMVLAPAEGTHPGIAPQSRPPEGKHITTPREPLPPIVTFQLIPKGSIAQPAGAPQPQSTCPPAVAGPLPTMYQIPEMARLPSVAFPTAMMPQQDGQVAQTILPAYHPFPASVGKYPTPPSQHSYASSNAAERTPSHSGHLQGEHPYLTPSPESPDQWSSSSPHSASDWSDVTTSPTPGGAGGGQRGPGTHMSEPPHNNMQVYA

[6] = biological target: Pro-neuregulin-1, membrane-bound isoform (Homo sapiens) (UniProt Q02297); assay: NRG1 binders on small-molecule microarrays, primary screen, psychiatric disease protein project, biochemical, small-molecule microarray, fluorescence 635/667 (AID 1075); settings: NRG1 binding, 635 nm fluorescence, higher = more signal;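 further: score combines 667 nm spot fluorescence with signal to noise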
Pro-neuregulin-1, membrane-bound isoform (Homo sapiens), sequence (Q02297 whole entry, looked up, the tested form may be a part, canonical isoform): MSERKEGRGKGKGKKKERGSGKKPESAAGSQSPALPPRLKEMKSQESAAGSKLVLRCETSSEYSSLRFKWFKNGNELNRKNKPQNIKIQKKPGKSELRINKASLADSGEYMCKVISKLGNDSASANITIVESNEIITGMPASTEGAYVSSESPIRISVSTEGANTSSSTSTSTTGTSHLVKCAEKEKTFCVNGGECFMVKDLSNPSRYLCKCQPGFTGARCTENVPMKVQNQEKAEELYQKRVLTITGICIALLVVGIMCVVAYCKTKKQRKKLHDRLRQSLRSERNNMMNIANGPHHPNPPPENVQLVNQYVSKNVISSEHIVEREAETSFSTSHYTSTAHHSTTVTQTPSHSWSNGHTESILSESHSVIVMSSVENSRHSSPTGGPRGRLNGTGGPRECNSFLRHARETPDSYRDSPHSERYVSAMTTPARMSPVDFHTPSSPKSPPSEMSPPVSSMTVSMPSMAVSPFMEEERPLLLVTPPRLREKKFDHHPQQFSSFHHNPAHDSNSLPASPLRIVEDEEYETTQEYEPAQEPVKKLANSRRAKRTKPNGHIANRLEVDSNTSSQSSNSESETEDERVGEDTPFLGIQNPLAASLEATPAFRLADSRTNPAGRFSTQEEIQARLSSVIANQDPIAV

[7] = tested on: Neuregulin-1 EGF-like domain; assay: binders of neuregulin-1 EGF-like domain, primary screen, biochemical, small-molecule microarray, 635 nm fluorescence (AID 1081); settings: small-molecule microarray binding, higher = more signal;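 further: binding of the protein to compounds printed on small-molecule microarray slides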
[8] = FRG1 promoter luciferase signal modulators, primary screen, FRG1 inhibition for FSHD, cell-based, C2C12 myotubes, firefly/Renilla luciferase, luminescence (AID 1084); settings: higher = more signal, called active from +8 up or from −8 down
[9] = binders of probe aFST on microarray, primary screen, stem cell growth factor project, biochemical, small-molecule microarray, fluorescence 635/667 (AID 1086); settings: higher = more signal;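 further: score merges 667 nm fluorescence with signal-to-noise of each printed compound spot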
[10] = binders of probe aHhip on microarray, primary screen, stem cell growth factor project, biochemical, small-molecule microarray, fluorescence 635/667 (AID 1087); settings: higher = more signal;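 further: score merges spot fluorescence at 667nm with spot signal to noise ratio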

SMILES | composite z-score [1] | composite z-score [2] | composite z-score [3] | composite z-score [4] | composite z-score [5] | composite z-score [6] | composite z-score [7] | z-score [8] | composite z-score [9] | composite z-score [10]
O=P(NCC1(CC2(c3ccccc3)CO2)CC1)(c1ccccc1)c1ccccc1 (stereo not given) | 0.565 | -0.856 | 0.218 | 0.315 | -0.401 | 1.06 | 0.619 | -1.59 (inactive) | -0.0087 | 0.275
CO[C@H]1O[C@H](CO)[C@@H](OC(=O)Nc2ccccc2-c2ccccc2)[C@H](OC(=O)Nc2ccccc2-c2ccccc2)[C@H]1OC(=O)Nc1ccccc1-c1ccccc1 | -0.0136 | 1.68 | 0.17 | 1.17 | 1.4 | 0.885 | 1.42 | 0.849 (inactive) | 0.374 | 0.245
[N-]=[N+]=NCc1ccccc1[C@H]1OC(c2ccc(OCCCO)cc2)=N[C@@]1(Cc1ccccc1)C(=O)O | 0.227 | 0.325 | -0.0586 | 0.345 | 0.653 | 1.1 | 0.97 | 1.82 (inactive) | 0.554 | -0.0994
COc1ccc([Si](C)(C)[C@H]2[C@H](CCO)O[C@@]3(C(=O)N(Cc4ccccc4)c4ccc(N5C(=O)COc6ccccc65)cc43)[C@@H]2C)cc1 | 0.253 | -0.113 | -0.0692 | 0.264 | 0.167 | 1.06 | 0.487 | -1.69 (inactive) | 0.0228 | 0.357
CCOC(=O)C1=CC[C@@H](c2ccccc2)N(S(=O)(=O)c2ccc(C)cc2)[C@H]1c1ccc(C#N)cc1 | -0.0221 | 0.381 | 0.054 | 0.359 | 1.43 | 1 | 1.01 | -1.59 (inactive) | 0.832 | -0.161
O=C1O[C@H](c2ccccc2)[C@H](c2ccccc2)N2[C@H]1[C@@H](C(=O)NC[C@H](O)c1ccccc1)[C@]1(C(=O)Nc3ccc(C#CC4=CCCCC4)cc31)[C@H]2c1ccc(O)cc1 | 0.84 | 0.891 | 0.146 | 0.962 | 0.671 | 1.4 | 1.16 | 0.733 (inactive) | 0.826 | -0.0618
Cc1ccc(F)cc1S(=O)(=O)N[C@@H]1CCN(Cc2ccc(C(F)(F)F)cc2)C1 | -0.234 | 0.588 | -0.198 | -1.06 | -1.26 | 0.0824 | -0.19 | -3.87 (inactive) | -0.47 | -0.283
[N-]=[N+]=NCc1ccccc1C[C@]1(C(N)=O)N=C(c2ccc(OCCCO)cc2)O[C@H]1c1ccccc1N=[N+]=[N-] | 0.567 | -0.186 | -0.0085 | 0.665 | 0.997 | 1.3 | 1.12 | -1.4 (inactive) | 0.93 | 0.151
[N-]=[N+]=NCc1ccccc1C[C@]1(C(=O)NCc2ccccc2)COC(c2ccc(OCCCO)cc2)=N1 | 0.0555 | 0.808 | 0.0111 | 0.157 | 0.472 | 1.17 | 0.931 | -3.06 (inactive) | 0.534 | -0.166
NC(=O)[C@@]1(CCS(=O)(=O)c2ccccc2)N=C(c2ccc(OCCCO)cc2)O[C@H]1c1ccccc1 | 0.287 | 1.54 | 0.103 | 0.58 | 0.251 | 0.0342 | 1.3 | -1.19 (inactive) | 0.893 | -0.0645
Oc1ccc2cc[n+](Cc3cccc(OC(F)(F)F)c3)cc2c1 | -0.446 | 1.77 | -0.0841 | -0.0974 | 0.0892 | -0.322 | 0.921 | 0.498 (inactive) | 0.191 | 0.0749
Cc1ccc(S[C@]2(C(=O)NCC(F)(F)F)CC(=O)N(C3Cc4ccccc4C3)[C@@H]2c2ccc(CO)cc2I)cc1 | 1.27 | 0.0708 | -0.11 | -0.433 | -0.929 | 0.569 | 0.455 | -0.92 (inactive) | -0.265 | 0.0024
C=CCNC(=O)[C@H]1[C@@H]2C(=O)O[C@@H](c3ccccc3)[C@@H](c3ccccc3)N2[C@@H](c2ccc(O)cc2)[C@]12C(=O)Nc1ccc(C#Cc3ccc(OC)cc3)cc12 | -0.523 | 0.396 | -0.0158 | 0.357 | 1.27 | 0.384 | 1.07 | 0.0523 (inactive) | 0.786 | 0.473
CC(c1ccccc1)C(O)C1C=CC2C(=O)N(c3ccccc3)C(=O)C2N1Nc1ccccc1F (stereo not given) | -0.0296 | 0.267 | 0.0786 | 0.26 | 0.917 | 1.28 | 0.679 | 0.985 (inactive) | 1.34 | -0.191
Cc1ccc(S(=O)(=O)N2CC(C(=O)O)=CCC2c2ccccc2)cc1 (stereo not given) | 0.578 | -0.0007 | -0.0128 | 0.118 | -0.0631 | -0.0288 | -0.11 | -1.03 (inactive) | -0.513 | -0.204
COC(=O)c1c2oc(c1C(=O)OC)C(=O)N[C@H](Cc1ccccc1)Cn1nncc1C1(CCCCC1)NC(=O)N[C@H](CO)CC2 | -0.442 | 0.158 | -0.0853 | 0.108 | 0.0153 | -0.0781 | 0.646 | -1.33 (inactive) | 0.233 | -0.212
O=C1OCC=C[C@H]2OC34C=CCN(Cc5ccccc5)C(=O)[C@H]3N(CCCO)C(=O)[C@@H]4[C@@H]12 (stereo not given in full) | 0.646 | -0.815 | 0.0661 | -0.17 | -0.286 | 2.42 | 1.42 | 0.0735 (inactive) | 0.245 | 0.902
